Results taken from PubChem BioAssay.

Test: Plasmodium falciparum growth inhibition, primary screen, strain 3D7, DAPI fluorescence, 100 nL (AID 1184);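 further: parasites grown inside human red blood cells in medium with human serum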
Conditions: P. falciparum 3D7 growth, 3 d, higher = more signal

SMILES	z-score
[N-]=[N+]=NCc1ccccc1C[C@]1(C(=O)NCc2ccccc2)COC(c2ccc(OCCCO)cc2)=N1	-2.45
COc1ccc([Si](C)(C)[C@H]2[C@H](CC(=O)N(CCO)Cc3ccccc3)O[C@@]3(C(=O)N(Cc4cccc(N5C(=O)c6cccc7cccc5c67)c4)c4ccccc43)[C@@H]2C)cc1	-2.72
Cc1ccc(S[C@]2(C(=O)NCC(F)(F)F)CC(=O)N(C3Cc4ccccc4C3)[C@@H]2c2ccc(CO)cc2I)cc1	0.178
O=[N+]([O-])c1ccc(C[n+]2ccc(CCCO)cc2)o1	-1.28
CCCCC(=C=CC[C@H](O)c1ccccc1OCCO)C[C@H](O)c1cc(Cl)cc(Cl)c1O	-1.09
CCCNC(=O)[C@@]1(C)c2ccccc2C(=O)N(Cc2ccc(OC(F)(F)F)cc2)[C@H]1c1ccc(CO)cc1	-0.775
COc1ccc(C(O)C2C=CC3C(=O)N(c4ccccc4)C(=O)C3N2Nc2ccccc2)c2ccccc12 (stereo unspecified)	-0.182
CC(C)(C)OC(=O)CC[C@]1(C(=O)NCC(O)CO)N=C(c2ccc(OCCCO)cc2)O[C@H]1c1ccccc1CN=[N+]=[N-] (stereo partly specified)	-0.121
CCOC(=O)C=Cc1cccc(OC)c1O	-1.24
C=CCN1C(=O)[C@]2(Cc3ccccc31)N=C(c1ccc(OCCCO)cc1)O[C@@H]2c1ccccc1	-2.07
C=CC[C@@]1(C(N)=O)N=C(c2ccc(OCCCO)cc2)O[C@@H]1c1ccccc1N=[N+]=[N-]	-1.73
C=CCC(OC(C)=O)[C@@H]1[C@@H](N(Cc2cc3ccccc3o2)C(=O)c2cccc3ccccc23)c2cc(OCCCO)ccc2N1C(=O)Cc1ccc(OC)cc1 (stereo partly specified)	-2.37
O=C1C2C=CC(C(O)c3ccc(-c4ccccc4)s3)N(Nc3ccccc3F)C2C(=O)N1c1ccccc1 (stereo unspecified)	-0.531
C=CC[C@@]1(C(=O)OC)N=C(c2ccc(OCCCO)cc2)O[C@@H]1c1ccccc1CN=[N+]=[N-]	-2.39
O=C1C2C=CC(C(O)C3CC=CCC3)N(n3cnnc3)C2C(=O)N1Cc1ccccc1 (stereo unspecified)	0.017
CN(C)CCCC[C@@H]1NC(=O)[C@@H]2C[C@H](C(=O)NCCCCCN)[C@H](c3ccc(O)cc3)N2C1=O	0.336

SMILES	z-score
CCOC(=O)C1=C[C@@H](C(C)(C)C)N(S(=O)(=O)c2ccc(C)cc2)[C@H]1c1ccc(Cl)c(Cl)c1	-1.96
C=CCN1C(=O)[C@@]2(O[C@@H](CCO)[C@H]([Si](C)(C)c3ccc(OC)cc3)[C@H]2C)c2cc(NC(C)=O)ccc21	-2.74
CCN(CC)c1ccc(N2CC=CC34O[C@@H]5/C=C\CCC(C)OC(=O)C5[C@H]3C(=O)N(CCCCCCO)[C@@H]4C2=O)cc1 (stereo partly specified)	0.816
[N-]=[N+]=NCc1ccccc1C[C@]1(C(N)=O)N=C(c2ccc(OCCCO)cc2)O[C@H]1c1ccccc1N=[N+]=[N-]	-2.06
COCCOC(=O)N1C(=O)[C@@]2(c3cc(C#CC4=CCCCC4)ccc31)[C@H](C(=O)N1CCN(c3ncccn3)CC1)[C@H]1C(=O)O[C@H](c3ccccc3)[C@H](c3ccccc3)N1[C@@H]2c1ccc(OCCO)cc1	-2.08
Cc1ccc(S[C@]2(C(=O)NCC(C)C)CC(=O)N(Cc3ccccc3)[C@@H]2c2ccc(CO)cc2)cc1	-0.894
O=C1c2ccccc2[C@](Cc2ccccc2I)(C(=O)O)[C@H](c2ccc(CO)cc2)N1Cc1ccccc1C(F)(F)F	0.33
C=C(C)[C@@H]1CC=C(C(O)C2C=CC3C(=O)N(Cc4ccccc4)C(=O)C3N2n2cnnc2)CC1 (stereo partly specified)	-1.03
C=CCNC(=O)[C@@H]1[C@H]2C(=O)O[C@H](c3ccccc3)[C@H](c3ccccc3)N2[C@H](c2ccccc2OCCO)[C@@]12C(=O)N(C(=O)OCCOC)c1ccc(C#CCC(C(=O)OC)C(=O)OC)cc12	-2.14
CCCC[C@H]1OB(O)C[C@H]2C1=C(COc1ccccc1)C[C@H]1C(=O)N(Cc3ccccc3)C(=O)[C@H]12	0.589
CC(C)C(O)C1C=CC2C(=O)N(C)C(=O)C2N1N1CCCCC1 (stereo unspecified)	0.998
CCN(CC)c1ccc(N2CC=CC34O[C@@H]5/C=C\CCCOC(=O)C5[C@H]3C(=O)N(CCCO)[C@@H]4C2=O)cc1 (stereo partly specified)	0.404
Cn1c2c(c3ccccc31)C(=O)C1NC2C=CC1(C)C(=O)OCc1ccccc1 (stereo unspecified)	-0.502
CO[C@H]1O[C@H](CO)[C@@H](OC(=O)Nc2ccccc2-c2ccccc2)[C@H](OC(=O)Nc2ccccc2-c2ccccc2)[C@H]1OC(=O)Nc1ccccc1-c1ccccc1	-1.06
O=c1cccc(-c2cccc3ccccc23)o1	-0.796
